# Measurements as given in PubChem BioAssay.
# Active and inactive are the calls of the source.
# Legend:
# Albumin (Bos taurus) = Albumin (Bos taurus) (UniProt P02769); assay: compounds binding labelled BSA control protein – biochemical, small-molecule microarray, Alexa647 label, 635/667 nm fluorescence, artefact control for SMM control protein annotation, profiling panel (AID 1118); settings: BSA-A647 binding, fluorescence 635 nm, higher = more signal;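 also: score merges 667 nm emission intensity and signal-to-noise per printed compound spot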
# Sequence of Albumin (Bos taurus) (P02769 whole entry, looked up): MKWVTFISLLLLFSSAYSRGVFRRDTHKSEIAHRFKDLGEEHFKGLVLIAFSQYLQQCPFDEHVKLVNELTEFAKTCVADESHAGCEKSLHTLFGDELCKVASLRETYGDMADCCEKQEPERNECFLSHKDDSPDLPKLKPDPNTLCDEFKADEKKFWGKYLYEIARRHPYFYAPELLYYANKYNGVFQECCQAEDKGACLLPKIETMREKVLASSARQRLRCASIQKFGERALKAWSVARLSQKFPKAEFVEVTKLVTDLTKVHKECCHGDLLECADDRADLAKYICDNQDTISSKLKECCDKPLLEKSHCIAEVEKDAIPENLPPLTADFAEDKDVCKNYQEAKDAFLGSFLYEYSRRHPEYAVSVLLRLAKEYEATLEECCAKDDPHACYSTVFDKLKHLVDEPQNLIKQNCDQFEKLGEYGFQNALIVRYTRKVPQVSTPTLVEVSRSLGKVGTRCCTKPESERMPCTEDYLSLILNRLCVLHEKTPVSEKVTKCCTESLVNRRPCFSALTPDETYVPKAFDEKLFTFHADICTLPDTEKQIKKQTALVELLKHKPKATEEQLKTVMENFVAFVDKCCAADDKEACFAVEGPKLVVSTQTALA
# [1] = probe aXIP binding to arrayed compounds – biochemical, NeuroSMM set, 635/667 nm fluorescence, primary screen (AID 1119); settings: small-molecule microarray, higher = more signal, called active from +8 up or from −8 down;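 also: probe is the protein aXip251-270 applied at 1 µg/mL to compound-printed slides; binding of probe to printed compounds measured as 667 nm fluorescence plus signal to noise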
# [2] = probe aNOTCH3 binding on compound microarray – biochemical, small-molecule microarray, 635/667 nm fluorescence, primary screen (AID 1120); settings: higher = more signal;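 also: probe is a biotin-tagged antibody raised against NOTCH3 rather than NOTCH3 protein; score merges spot fluorescence near 667 nm with spot signal to noise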
# [3] = probe aNOTCH2 binding on compound microarray – biochemical, small-molecule microarray, 635/667 nm fluorescence, primary screen (AID 1121); settings: higher = more signal;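 also: score merges feature fluorescence read at 667 nm with its signal to noise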
# [4] = target: Carbonic anhydrase 2 (Homo sapiens) (UniProt P00918); assay: compounds binding carbonic anhydrase 2 – biochemical, small-molecule microarray, Alexa647-labelled CAII, profiling panel (AID 1122); settings: CAII-A647 binding fluorescence, higher = more signal
# [5] = COS7 lysate on small-molecule microarray, probe aHis, 635 nm (AID 1123); settings: COS7 cell lysate, fluorescence, higher = more signal;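 also: z-score combines 667nm fluorescence intensity with signal-to-noise per printed compound spot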
# [6] = probe aLAP1 signal on lysate-treated microarray – cell lysate, small-molecule microarray, COS7 lysate, primary screen (AID 1124); settings: probe aLAP1, fluorescence, higher = more signal;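 also: lysate comes from COS7 cells expressing LAP1 and is applied at 0.3 µg/mL; score merges spot fluorescence near 667 nm with signal-to-noise over triplicate slides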
# Sam68 (KHDRBS1) = assay: compounds binding KHDRBS1 protein – biochemical, small-molecule microarray, 635 nm fluorescence, primary screen (AID 1125); settings: higher = more signal;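 also: score merges 667 nm channel intensity with signal to noise over triplicate slides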
# [7] = system: Chordin-like protein 2 (CHRDL2); assay: compounds binding chordin-like 2 – biochemical, small-molecule microarray, 635 nm fluorescence, primary screen (AID 1126); settings: fluorescence 635 nm, higher = more signal;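 also: printed compound slides probed with Chrdl2 protein at 4 µg/mL for 1 h at 4 C; score merges 667 nm emission intensity with signal to noise over three replicate slides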
# [8] = target: Concanavalin-A (Canavalia ensiformis) (UniProt P02866); assay: compounds binding concanavalin A lectin – biochemical, small-molecule microarray, Alexa647 label, 635 nm, artefact control for SMM control protein annotation, primary screen (AID 1127); settings: ConA-A647 binding fluorescence, higher = more signal;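 also: z combines 667 nm emission intensity with signal-to-noise across three replicate slides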
# Sequence of Concanavalin-A (Canavalia ensiformis) (P02866 whole entry, looked up): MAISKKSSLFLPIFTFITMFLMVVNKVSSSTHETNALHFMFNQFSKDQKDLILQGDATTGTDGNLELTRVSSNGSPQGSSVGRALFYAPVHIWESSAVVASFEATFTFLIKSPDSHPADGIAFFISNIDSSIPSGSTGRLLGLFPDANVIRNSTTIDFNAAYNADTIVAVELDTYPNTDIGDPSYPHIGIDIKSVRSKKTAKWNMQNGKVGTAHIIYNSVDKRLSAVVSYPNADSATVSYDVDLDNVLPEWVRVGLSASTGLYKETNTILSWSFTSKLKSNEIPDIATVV
# [9] = compounds binding Alexa647 anti-His antibody – biochemical, small-molecule microarray, 635 nm fluorescence, artefact control for SMM control protein annotation, primary screen (AID 1128); settings: higher = more signal;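 also: score merges feature fluorescence with signal-to-noise for each printed compound spot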
# [10] = system: Human papillomavirus type 1a E7 protein (residues 1-88); assay: HPV1a E7 small-molecule binders, primary screen, biochemical, small-molecule microarray, residues 1-88, 635 nm (AID 1129); settings: small-molecule microarray binding, fluorescence 635 nm; higher = more signal
# [11] = target: Focal adhesion kinase 1 (Homo sapiens) (UniProt Q05397); assay: PTK2 protein binding on printed compound slides – biochemical, small-molecule microarray, 635/667 nm fluorescence, BSA, DTT, primary screen (AID 1130); settings: 635 nm fluorescence, higher = more signal;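 also: composite of spot emission at 667 nm and signal to noise over triplicate slides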
# Sequence of Focal adhesion kinase 1 (Homo sapiens) (Q05397 whole entry, looked up): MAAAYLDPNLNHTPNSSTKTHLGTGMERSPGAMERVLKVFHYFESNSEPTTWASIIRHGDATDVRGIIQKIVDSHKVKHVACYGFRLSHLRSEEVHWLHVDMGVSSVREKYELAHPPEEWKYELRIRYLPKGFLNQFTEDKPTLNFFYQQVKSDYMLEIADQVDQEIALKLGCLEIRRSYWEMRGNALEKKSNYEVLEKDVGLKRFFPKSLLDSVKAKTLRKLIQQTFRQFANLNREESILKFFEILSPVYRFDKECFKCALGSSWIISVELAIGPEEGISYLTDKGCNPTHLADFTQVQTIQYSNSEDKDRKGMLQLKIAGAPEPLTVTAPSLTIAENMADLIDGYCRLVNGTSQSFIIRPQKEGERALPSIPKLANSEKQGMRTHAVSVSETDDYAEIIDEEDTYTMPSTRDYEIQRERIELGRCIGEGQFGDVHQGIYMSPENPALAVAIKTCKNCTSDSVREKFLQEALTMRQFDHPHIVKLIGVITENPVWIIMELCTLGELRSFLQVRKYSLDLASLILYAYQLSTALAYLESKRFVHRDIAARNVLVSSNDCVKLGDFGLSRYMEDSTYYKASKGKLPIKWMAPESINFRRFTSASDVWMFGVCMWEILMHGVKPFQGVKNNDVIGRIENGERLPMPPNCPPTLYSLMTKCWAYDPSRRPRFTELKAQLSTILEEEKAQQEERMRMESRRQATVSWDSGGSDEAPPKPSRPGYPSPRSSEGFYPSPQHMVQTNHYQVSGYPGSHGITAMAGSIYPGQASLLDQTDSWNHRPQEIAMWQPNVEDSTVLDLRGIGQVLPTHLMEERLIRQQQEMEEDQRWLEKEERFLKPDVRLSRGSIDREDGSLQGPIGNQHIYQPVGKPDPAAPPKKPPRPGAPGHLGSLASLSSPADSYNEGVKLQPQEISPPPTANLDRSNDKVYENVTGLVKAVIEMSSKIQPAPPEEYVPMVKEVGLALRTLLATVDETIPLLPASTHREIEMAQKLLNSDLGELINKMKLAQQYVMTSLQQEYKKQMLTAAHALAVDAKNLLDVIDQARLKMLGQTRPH
# [12] = system: Fibrinogen (Alexa647-labelled); assay: Alexa647-fibrinogen binding to printed small molecules – biochemical, small-molecule microarray, 635/667 nm fluorescence, artefact control for SMM control-protein annotation, profiling panel (AID 1131); settings: fibrinogen-A647 binding fluorescence, higher = more signal;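 also: z-score merges 667 nm fluorescence with per-spot signal-to-noise over triplicate slides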
# [13] = target: Follistatin (Homo sapiens) (UniProt P19883); assay: FST protein binding to printed compounds – biochemical, small-molecule microarray, 635/667 nm fluorescence, primary screen (AID 1132); settings: 635 nm fluorescence, higher = more signal
# Sequence of Follistatin (Homo sapiens) (P19883 whole entry, looked up): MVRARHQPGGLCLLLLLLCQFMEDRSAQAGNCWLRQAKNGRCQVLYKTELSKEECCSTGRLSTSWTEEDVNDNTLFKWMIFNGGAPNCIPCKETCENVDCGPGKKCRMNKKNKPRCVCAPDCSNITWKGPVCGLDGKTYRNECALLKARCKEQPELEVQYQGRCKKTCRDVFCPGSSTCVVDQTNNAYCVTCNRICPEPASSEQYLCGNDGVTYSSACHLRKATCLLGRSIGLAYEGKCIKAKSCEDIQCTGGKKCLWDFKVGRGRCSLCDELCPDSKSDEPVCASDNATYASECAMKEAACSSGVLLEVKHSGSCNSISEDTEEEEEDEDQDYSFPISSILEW
# [14] = target: Fibroblast growth factor 2 (Homo sapiens) (UniProt P09038); assay: basic fibroblast growth factor binding to printed compounds – biochemical, small-molecule microarray, 635/667 nm fluorescence, primary screen (AID 1133); settings: FGF2, fluorescence 635/667, higher = more signal
# Sequence of Fibroblast growth factor 2 (Homo sapiens) (P09038 whole entry, looked up): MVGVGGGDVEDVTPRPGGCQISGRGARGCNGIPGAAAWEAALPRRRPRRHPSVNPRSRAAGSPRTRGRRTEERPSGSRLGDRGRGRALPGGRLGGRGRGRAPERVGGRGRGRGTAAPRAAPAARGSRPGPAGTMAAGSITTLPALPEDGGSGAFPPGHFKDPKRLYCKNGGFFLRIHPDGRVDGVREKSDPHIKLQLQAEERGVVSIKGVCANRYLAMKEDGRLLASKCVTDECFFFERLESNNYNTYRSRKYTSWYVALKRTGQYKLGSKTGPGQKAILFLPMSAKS
# [15] = JC-1 mitochondrial potential readout, lung cancer cells – cell-based, A549, JC-1 fluorescence, basal, 24 h, 100 nL, profiling panel (AID 1138); settings: higher = more signal;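 also: A549 lung adenocarcinoma cells under basal conditions with no added stimulus; test concentration not given here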
# Lefty1 = Lefty1 protein binding to printed compounds – biochemical, small-molecule microarray, 635/667 nm fluorescence, primary screen (AID 1139); settings: fluorescence 635/667, higher = more signal
# [16] = system: wheat germ agglutinin (Triticum aestivum), Alexa647-labelled; assay: Alexa647-WGA lectin binding to printed small molecules – biochemical, small-molecule microarray, 635/667 nm fluorescence, artefact control for SMM control-protein annotation, profiling panel (AID 1140); settings: WGA-A647 binding, 635 nm fluorescence, higher = more signal;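 also: score merges 667 nm feature emission with signal to noise over triplicate slides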
# [17] = target: Luciferin 4-monooxygenase (Photinus pyralis) (UniProt P08659); assay: inhibition of purified Photinus pyralis luciferase – biochemical, luminescence, purified enzyme, 2006 set, primary screen (AID 1141); settings: purified firefly luciferase, SteadyGlo luminescence, 30 min; higher = more signal, called active from +8 up or from −8 down;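 also: cell-free assay with purified firefly luciferase at 100 ng per well in PBS; test concentration not given here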
# Sequence of Luciferin 4-monooxygenase (Photinus pyralis) (P08659 whole entry, looked up): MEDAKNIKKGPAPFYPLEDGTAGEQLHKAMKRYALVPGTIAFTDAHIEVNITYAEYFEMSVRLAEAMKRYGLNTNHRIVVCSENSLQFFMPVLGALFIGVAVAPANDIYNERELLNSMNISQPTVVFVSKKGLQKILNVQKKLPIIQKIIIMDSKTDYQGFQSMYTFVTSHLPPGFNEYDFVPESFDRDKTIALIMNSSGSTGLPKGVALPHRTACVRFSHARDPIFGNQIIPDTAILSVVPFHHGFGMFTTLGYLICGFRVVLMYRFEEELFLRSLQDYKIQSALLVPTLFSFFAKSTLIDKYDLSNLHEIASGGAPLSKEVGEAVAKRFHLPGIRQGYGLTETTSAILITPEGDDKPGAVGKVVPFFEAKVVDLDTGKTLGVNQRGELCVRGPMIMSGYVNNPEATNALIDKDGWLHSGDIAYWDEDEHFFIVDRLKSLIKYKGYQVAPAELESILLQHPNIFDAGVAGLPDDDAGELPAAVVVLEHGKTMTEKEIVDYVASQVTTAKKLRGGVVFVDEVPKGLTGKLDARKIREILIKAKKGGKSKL
Structure (SMILES),composite z-score (Albumin (Bos taurus)),composite Z-score [1],composite z-score [2],composite z-score [3],composite z-score [4],composite z-score [5],composite z-score [6],composite z-score (Sam68 (KHDRBS1)),composite z-score [7],composite z-score [8],composite z-score [9],composite z-score [10],composite z-score [11],composite z-score [12],composite z-score [13],composite z-score [14],z-score [15],composite z-score (Lefty1),composite z-score [16],z-score [17]
COC(=O)C[C@H]1O[C@]2(C(=O)N(C)c3ccccc32)[C@@H](C)[C@@H]1[Si](C)(C)F,-0.255,0.448 (inactive),-0.0584,-0.161,0.224,0.597,-0.0413,1.09,0.592,0.596,0.0783,0.608,0.26,0.209,1.18,2.03,0.435,1.33,-0.0572,-1.82 (inactive)
CCCC[C@@H]1C[C@H]1[C@@H](NC(=O)c1ccco1)c1ccccc1C(F)(F)F,0.706,-0.234 (inactive),1.91,0.752,0.561,1.09,0.451,-0.215,0.23,0.418,-0.422,0.0662,0.57,0.349,0.674,-0.527,-0.914,-0.302,1.15,1.8 (inactive)
CCCC[C@@H]1C[C@H]1[C@@H](NC(=O)c1ccccc1)c1ccc(C(=O)OC)cc1,-0.108,0.953 (inactive),-0.048,0.0203,0.287,0.157,-0.156,-0.316,-1.26,-0.364,-0.248,-0.429,0.0213,0.0563,-0.676,-1.67,0.348,-0.684,-0.113,-0.438 (inactive)
O=C1O[C@H](c2ccccc2)[C@H](c2ccccc2)N2[C@H]1[C@@H](C(=O)N1CCCCCCC1)[C@]1(C(=O)Nc3ccc(C#CCCO)cc31)[C@H]2c1ccccc1OCCO,0.536,10.7 (active),2.31,1.14,1.12,5.54,1.3,1.35,1.7,1.21,3.55,1.36,5.56,1.02,1.58,1.16,0.372,1.93,1.64,-1.35 (inactive)
COC(=O)c1c(CC[C@@H](CO)NC(=O)NCCn2cc(C3(O)CCCC3)nn2)oc(C(C)=O)c1C(=O)OC,0.351,-0.79 (inactive),-0.209,-0.128,0.745,0.603,-0.108,0.492,-0.505,-0.027,0.828,0.0881,0.182,0.292,-0.273,0.247,-0.415,0.199,0.128,0.7 (inactive)
COc1ccccc1CN1C(=O)c2ccccc2[C@@]2(Cc3ccccc3N(CC(C)C)C2=O)[C@@H]1c1ccc(CO)cc1,-0.119,0.188 (inactive),-0.211,-0.143,-0.137,0.19,0.249,0.253,-0.238,0.277,-0.259,-0.827,-0.362,-0.705,-0.114,-0.556,0.379,-0.0355,-0.219,-0.35 (inactive)
COCCOC(=O)N1C(=O)[C@@]2(c3cc(C#CCC(C(=O)OC)C(=O)OC)ccc31)[C@H](c1ccccc1OCCO)N1[C@H](c3ccccc3)[C@H](c3ccccc3)OC(=O)[C@H]1[C@@H]2C(=O)N1CCN(c2ncccn2)CC1,0.846,0.347 (inactive),0.225,-0.0249,0.499,1.66,0.596,1.31,1.04,1.12,0.762,1.12,0.966,0.696,1.38,1.46,-0.895,1.17,0.63,0.505 (inactive)
CC(C)[Si](C#Cc1ccc(Oc2ccccc2)cc1)(O[Si](C#Cc1ccc(Oc2ccccc2)cc1)(C(C)C)C(C)C)C(C)C,0.216,0.387 (inactive),-0.0188,-0.037,0.603,0.407,0.115,0.562,0.156,-0.76,1.69,0.701,0.0273,0.654,0.218,0.925,0.108,1.07,0.372,-0.637 (inactive)
CN(C)CCCCCCNC(=O)[C@H]1C[C@H]2C(=O)N3CCC[C@H]3C(=O)N2[C@H]1c1ccc(O)cc1,-0.584,0.233 (inactive),0.377,-0.0438,0.561,2.04,0.81,1.34,1.43,1.22,2.74,1.24,1.03,0.678,1.34,1.48,-0.727,1.39,0.622,-0.171 (inactive)
O=C1C[C@@](C(=O)NCCN2CCOCC2)(c2ccc([N+](=O)[O-])cc2)[C@@H](c2ccc(CO)cc2I)N1CC12CC3CC(CC(C3)C1)C2,-0.091,0.0692 (inactive),0.0842,-0.037,0.584,1.77,0.811,1.33,0.392,0.987,1.37,1.24,0.656,0.954,1.19,1.22,-0.826,1.08,0.981,-1.51 (inactive)
CC(=O)NCCCC[C@@H]1NC(=O)[C@H]2C[C@@H](C(=O)NCCCCCCNC(=O)CS)[C@@H](c3ccc(O)cc3)N2C1=O,-1.4,0.239 (inactive),-0.216,-0.185,0.727,2.68,0.0073,0.0719,-0.205,-0.366,2.48,0.432,0.458,-0.397,-0.409,0.141,-1.08,-0.712,0.485,-0.644 (inactive)
